Data: the supplement of paper PMC10941209

Tested on: HFF
Experiment: cell viability relative to DMSO control; higher = less cytotoxic
Conditions: 1 µM; 72 h
Procedure: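 Single-dose cytotoxicity screen of the MMV Pandemic Response Box at 1 uM on human foreskin fibroblasts (HFF), 72 h at 37 C. Viability measured by MTT (OD 550 nm) and normalised to the DMSO control (% survival).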

SMILES | cell viability [%]
Nc1nc(Nc2ccc3nc(-c4ccc(F)cc4)cc(N)c3c2)cc(-c2ccccc2)n1 | 78.1
CN(C(=O)C1(c2ccc(Cl)cc2)CCC1)c1ccccc1 | 63.2
CN1c2ccc(Cl)cc2N(c2ccccc2)C(=O)c2cn(Cc3ccc(CN4CCOCC4)cc3)nc21 | 68.2
Cc1cc(CCOc2c(C)cc(-c3nnn(C)n3)cc2C)on1 | 69.2
Oc1c(C(Nc2ccccn2)c2ccccc2)ccc2cccnc12 (configuration not stated) | 69.9
COc1ccc(C)cc1NC(=O)c1ccc(S(=O)(=O)N2CCCCC2)cc1 | 76.4
CS(=O)(=O)c1ccc(Oc2ccc(Cl)cc2)cc1 | 69.7
Cc1cc(C2CCCCC2)n(O)c(=O)c1 | 78.2
CCOC(=O)/C=C/[C@H](C[C@@H]1CCNC1=O)NC(=O)[C@@H](CC(=O)[C@@H](NC(=O)c1cc(C)on1)C(C)C)Cc1ccc(F)cc1 | 73.2
NC(=O)C(c1ccccc1)(c1ccccc1)[C@H]1CCCN(CCc2ccc3c(c2)CCO3)C1 | 64
Nc1nc(N)c2c(Sc3ccccc3)cccc2n1 | 68.7
CCc1cc(CCCOc2c(C)cc(-c3noc(C(F)(F)F)n3)cc2C)on1 | 69.3
Cc1cc(C)n(O)c(=O)c1 | 68.5
NC(=O)c1c(N)sc2c1CCCCC2 | 74.1
COc1ccc(SC(=O)N[C@H](CCC(=O)O)C(=O)O)cc1 | 59.7
O[C@@](Cn1cnnn1)(c1ccc(F)cc1F)C(F)(F)c1ccc(-c2ccc(OCC(F)(F)F)cc2)cn1 | 58.9
C(=C\c1nc2ccccc2[nH]1)/c1ccc2c(c1)OCO2 | 63.4
O=C(NCc1cccc2ccccc12)c1cccs1 | 66
CC1CCc2c(N3CCC(O)CC3)c(F)cc3c(=O)c(C(=O)O)cn1c23 (configuration not stated) | 59.7

SMILES | cell viability [%]
COCCn1cnc2c(O)nc(Nc3ccccc3)nc21 | 61
NC(=O)c1nccn([C@@H]2O[C@H](CO)[C@@H](O)[C@H]2O)c1=O | 72.5
CCCCCCC1c2ccc(O)cc2Oc2cc(O)ccc21 | 72.2
O=C(Nc1ccccc1)N(Cc1cc(Br)ccc1O)c1ccc(F)cc1 | 67.1
CC[C@H]1OC(=O)[C@H](C)[C@@H](O[C@H]2C[C@@](C)(OC)[C@@H](O)[C@H](C)O2)[C@H](C)[C@@H](O[C@@H]2O[C@H](C)C[C@H](N(C)C)[C@H]2O)[C@](C)(O)C[C@@H](C)C(=O)[C@H](C)[C@@H](O)[C@]1(C)O | 71.6
O=C(NC1CCCc2c1[nH]c1ccc(Cl)cc21)c1ccccn1 (configuration not stated) | 67.4
CCc1oc2ccccc2c1C(=O)c1ccc(O)cc1 | 71.1
CCCCSc1nc(N)c2[nH]c(=O)c(=O)n(Cc3ccccc3)c2n1 | 67.5
CC[C@@]1(O)C(=O)OCc2c1cc1n(c2=O)Cc2cc3c([N+](=O)[O-])cccc3nc2-1 | 53.1
CN(C)CC(=O)Nc1ccc2[nH]c(=O)c3ccccc3c2c1 | 59.3
CN(C/C=C/C#CC(C)(C)C)Cc1cccc2ccccc12 | 64.9
O=c1[nH]c(=O)n(Cc2cccc(Oc3ccccc3)c2)cc1Nc1ccccc1 | 63.8
CCc1cc(O)c(Oc2cccnc2N)cc1F | 65.5
CC[C@H](CO)Nc1nc(NCc2ccccc2)c2ncn(C(C)C)c2n1 | 68.9
C[C@H]1COc2c(N3CCN(C)CC3)c(F)cc3c(=O)c(C(=O)O)cn1c23 | 66
CCCCN1C[C@H](O)[C@@H](O)[C@H](O)[C@H]1CO | 63.2
CCCCCCCCC(CP(=O)(O)C(C)N)C(=O)O (configuration not stated) | 61.8
C=CCc1cc(Cc2cnc(N)nc2N)cc(OC)c1O | 72.9
